This is a sample that favours compounds with a hit; in the whole collection about 12% have one here.
SARS PLpro yeast = blocks SARS-CoV papain-like protease in a yeast assay. S. cerevisiae expressing SARS-CoV PLpro, growth rescue. Potency, µM (highest dose often 32.9 µM), usual class: activators. hit rate 0.19% among 330,000. AID 485353; calls by dose curve; also: nearly all actives have a fitted effect of over 55% in size
Pf growth 96h = inhibits malaria parasite growth, 96 h. P. falciparum luciferase reporter growth, 96 h. Potency, µM (titrated, usually from 28.7 µM), hits mostly inhibitors. hit rate 6.9% among 320,000. AID 504834
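Two parasite generations (96 h, 37 C, 5% CO2) of compound exposure in infected erythrocytes (0.05% parasitemia, 2% hematocrit). Luciferase-reporter P. falciparum; decreased luminescence indicates inhibited growth, aimed at apicoplast-acting delayed death.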
Sm TGR inh = inhibitors of Schistosoma mansoni thioredoxin glutathione reductase | Potency, µM (highest dose often 114 µM), hits mostly inhibitors | purified TGR, DTNB reduction, TNB absorbance 405 nm | hit rate 3% among 360,000 | Q962Y6; also: nearly all actives have a fitted effect of over 60% in size
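First, TGR (20 nM dispensed) and NADPH were mixed with compound. Second, a 15 min room-temperature incubation followed. Third, further NADPH and then DTNB were added to start the reaction. Finally, TNB absorbance was monitored kinetically.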
Pf growth 48h = P. falciparum growth inhibition at 48 hours (one generation); P. falciparum luciferase growth in erythrocytes, 48 h; Potency, µM (highest dose often 28.7 µM), hits mostly inhibitors; hit rate 5.9% among 310,000; AID 504832
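Erythrocytes infected with P. falciparum carrying an integrated firefly luciferase reporter (2% hematocrit, 0.1% parasitemia final) were exposed to compounds in RPMI 1640 with 0.5% Albumax at 37 C, 5% CO2. Growth inhibition was scored as reduced luminescence.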
Hits are given with their value; . = inactive; ? = inconclusive; / = no result given; [ ] = remark or other dose. Unless noted, calls follow the shape of the dose curve; as a rule, active = well fitted curve in the direction sought with a large enough effect; inconclusive = small, poorly fitted or top-dose-only effect, or another doubt; inactive = no such curve, though single readings can be large; an effect the other way counts as inactive or inconclusive.

SMILES	SARS PLpro yeast	Pf growth 96h	Sm TGR inh	Pf growth 48h
O=C(COC(=O)c1cc[n+]([O-])cc1)Nc1cccc(F)c1	.	/	/	/
Cc1cccc(C2=NC(C(F)(F)F)(C(F)(F)F)c3c(n(-c4ccc(F)cc4)c(=O)[nH]c3=O)N2)c1	.	12µM	.	13µM
O=C(N1CCOCC1)C(F)(F)C(F)(F)C(F)(F)C(F)(F)C(=O)N1CCOCC1	.	12µM	.	.
COc1ccc(S(=O)(=O)N2CCOC2CNC(=O)C(=O)NCc2ccco2)cc1OC (centres undefined)	.	.	.	.
COc1ccc2c(c1)c(C(O)CN1CCC(Cc3ccccc3)CC1)c(C)n2C (centres undefined)	.	10.4µM	.	13.1µM
Cc1ccc(CC(=O)N2CCN(c3ccc([N+](=O)[O-])cc3)CC2)cc1	.	?	.	.
COc1ccc(C2CC(=O)C3=C(C2)Nc2ccccc2N(C(C)=O)C3c2ccco2)cc1 (centres undefined)	.	.	.	?
CC(NC(=O)c1ccccc1NC(=O)CN1CCN(c2ccccc2O)CC1)c1ccccc1 (centres undefined)	.	13.1µM	.	5.86µM
C=CCN1C(=O)/C(=C/c2ccc(OC(C)=O)c(OCC)c2[N+](=O)[O-])SC1=S	.	.	/	9.28µM
CCC1=C(OC(=O)N(CC)CC)N2C(=O)OC(=NCc3ccccc3)[C@]2(C)[C@H]2C1=CC[C@H]1C(=O)N(CC(=O)OC)C(=O)[C@H]12	.	9.28µM	.	8.28µM
O=S(=O)(c1cccc(F)c1)N1CCc2sccc2C1c1ccc(OC(F)(F)F)cc1 (centres undefined)	.	?	.	13µM
COCCN(C(=O)COC(=O)c1ccc(Cl)nc1)c1c(N)n(Cc2ccccc2)c(=O)[nH]c1=O	.	.	.	?
O=C(CSC1=NCCS1)c1ccc(Cl)cc1	.	?	.	10.4µM
COC(=O)/C(=C\c1ccc([N+](=O)[O-])o1)NC(=O)c1ccccc1	.	13µM	?	/
CCCCc1nc2ccccc2c(N)c1CCC (tested in a mixture with another compound)	.	?	.	9.3µM
CCC(C)NC(=O)c1nc2c(nnn2Cc2ccccc2Cl)c(=O)[nH]1 (centres undefined)	.	.	.	.
O=C1NC(=O)C(c2cn(-c3ccccc3)nc2-c2ccc(F)cc2)N1 (centres undefined)	.	?	.	4.65µM
CCOc1ccc(NC(=S)NNc2ccnc3cc(Cl)ccc23)cc1	.	2.1µM	.	?
CCc1ccccc1NS(=O)(=O)c1ccc2[nH]cc(C(=O)NC3CCCC3)c(=O)c2c1	.	.	.	13.1µM
CCCCCCCCCCOC(=O)Cn1c(COc2ccc(Cl)cc2)[n+](C)c2ccccc21	.	?	?	?
Cc1ccc(NC(=O)CSc2nnc3nc(C)cc(C)n23)cc1	/	/	.	/
C=CCN(c1ccccc1OC)S(=O)(=O)c1cccc(C(=O)Nc2nnc(C3CC3)s2)c1	.	9.3µM	.	10µM
CC(=O)N1c2ccc(S(=O)(=O)N3CCN(c4ccc(C)cc4C)CC3)cc2CC1C (centres undefined)	/	/	.	/
O=C(CSc1nnc2ccc(-c3ccc(Br)cc3)nn12)NCC1CCCO1 (centres undefined)	.	?	.	.
Cc1cc(C)n(CC(=O)N2CCCC(N3CCN(c4ccc(F)cc4)CC3)C2)n1 (centres undefined)	.	.	.	.
SMILES	SARS PLpro yeast	Pf growth 96h	Sm TGR inh	Pf growth 48h
Cc1c(C(=O)Nc2ccncc2)sc2nc(-c3ccccc3)cn12	.	?	.	4.1µM
C=CCNC(=O)Nc1ccc(F)cc1F	.	.	.	.[5.75 µM]
Cc1cc(C(=O)NNc2ccc(C)c(C)c2)no1	.	.	50µM	.
CC1CCC(NC(=O)CN2C(=O)NC3(CCCCC3C)C2=O)CC1 (centres undefined)	.	.	.	?
O=C(CSc1cn(CCNC(=O)c2c(F)cccc2F)c2ccccc12)Nc1ccc2c(c1)OCCO2	/	/	.	/
COc1cccc(NC(=O)N2CCN(c3nc(-c4cccc(OC)c4)cs3)CC2)c1	.	?	.	?
Cc1c(NC(=O)CN(c2ccc(F)cc2)S(=O)(=O)c2ccccc2)c(=O)n(-c2ccccc2)n1C	.	?	10µM	.
CCOC(=O)c1noc2ncnc(Nc3cccc(OC)c3)c12	/	/	.	/
CC1CCc2nc(NC(=O)c3cc(C(C)(C)C)nn3C)sc2C1 (centres undefined)	.	8.28µM	.	?
O=C(CN1CCN(Cc2ccccc2)CC1)N/N=C\C=C/c1ccco1	.	.	?	.
CC1C(C#N)=C(N)OC2=C1C(=O)CC(C)(C)C2 (centres undefined)	.	13µM	.[11.4 µM]	/
C=CCN1C(=O)/C(=C\c2ccc(OC(=O)c3ccco3)c(OC)c2)SC1=S	.	?	.	.
COc1cc(NS(=O)(=O)c2ccc(C)cc2)c2ncccc2c1	.	.	.	2.3µM
Cc1cc(C(=O)Nc2cnn(Cc3ccc(Cl)cc3Cl)c2)no1	.	.	.	4.15µM
CN(C)c1ccc(CN(C(=O)/C=C/c2ccco2)C2CCS(=O)(=O)C2)cc1 (centres undefined)	.	?	25µM	.
COc1ccc(CN2CCNC(=O)C2CC(=O)NCC2CCOCC2)c(F)c1 (centres undefined)	.	10µM	?	.
O=C(NCc1ccco1)C1(c2ccccc2)CCCC1	.	.	?	.
CCCC(CCC)C(=O)Nc1cc(-c2cn3cccnc3n2)ccc1OC	/	/	.	/
Fc1ccc(CNc2ccccn2)cc1	.	.	.	.
O=S(=O)(c1ccccc1)c1cc(O)ccc1O	.	.	28µM	.
Cc1ncc(C[n+]2csc(CCOC(=O)CC34CC5CC(CC(C5)C3)C4)c2C)c(N)n1	.	.	45µM	?
COc1ccc(C2=NO[C@@H]3C(=O)N(c4c(C)cccc4C)C(=O)[C@H]23)cc1OC	.	.	?	.
COc1ccc(-c2cc(C(F)(F)F)n3ncc(C(=O)NCC4CCCO4)c3n2)cc1 (centres undefined)	.	.	.	.
CCn1c(SCC(=O)n2c(C)c(C)c3ccccc32)nnc1-c1ccco1	.	6.6µM	.	.

Bioassay records: PubChem BioAssay, National Center for Advancing Translational Sciences (NCATS)
